Sampled rows, rich in hits. Any-hit rate of the full collection: about 17%.
DT40 TDP1 no CPT – qHTS for Inhibitors of human tyrosyl-DNA phosphodiesterase 1 (TDP1): qHTS in cells in absence of CPT; Potency, µM (top dose mostly 46.2 µM), for the others: at the top dose activity change, negative = growth inhibition, usual class: inhibitors; actives 15% (n = 420,000); DT40 Tdp1-/- hTDP1 cells, no CPT, ATP luminescence, 48 h; note: % is set by controls: 0 for no effect and ±100 for the full control effect; nearly all actives have a fitted effect of over 55% in size
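Seeded 400 DT40-hTDP1 cells/well (vehicle DMSO, no 20 nM CPT); pinned compounds; ≥48 hr at 37 °C; CellTiter-Glo luminescence as viability measure.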
S2 tox – cell viability loss in ATXN counter-screen; S2 cells (HEK-293 line with an ATXN2-luciferase reporter) viability, CellTiter-Fluor protease fluorescence, 24 h; actives 0.49% (n = 400,000); Potency, µM (top dose mostly 56.7 µM), actives largely listed as cytotoxic; note: nearly all actives have a fitted effect of over 40% in size
ATXN2 expr inh – ATXN2 expression inhibition; actives 0.72% (n = 360,000); HEK-293 ATXN2-luciferase reporter, luminescence, 24 h; Potency, µM (top dose mostly 57 µM), for the others: top-dose activity change, negative = inhibition, most hits filed as inhibitors; note: % is set by controls: 0 for no effect and ±100 for the full control effect; nearly all actives have a fitted effect of over 55% in size
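qHTS (up to 57 uM final) was run with 24 h compound exposure of reporter cells at 37 °C. Each well was multiplexed: SteadyGlo luminescence measured ATXN2-luciferase expression after a fluorogenic Gly-Phe-AFC viability readout (25 uM final).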
HepG2 tox – HepG2 cytotoxicity, counter-screen for TGF-b inhibitors; HepG2 CAGA-GFP viability, ATP luminescence, 18 h; Potency, µM (top dose mostly 46.1 µM), inactives show at the top dose activity change, negative = cytotoxicity, usual class: cytotoxic; actives 0.76% (n = 410,000); AID 588856
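HepG2 CAGA-GFP cells (1000/well, DMEM with 1% FBS) received compound, then TGF-beta at 500 pg/mL final, and were incubated 18 hours at 37 degrees C. Viability was read by CellTiter-Glo luminescence. Media-only wells were set as complete cell-killing and DMSO as no toxicity.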
DT40 TDP1 CPT – DT40-hTDP1 cell growth loss with CPT | chicken DT40 Tdp1-/-;hTDP1 cells + 20 nM CPT, ATP luminescence, 48 h | AID 686979 | Potency, µM (highest dose often 46.2 µM), without a hit: at the top dose activity change, negative = growth inhibition, usual class: inhibitors | actives 12% (n = 420,000); note: % is set by controls: 0 for no effect and ±100 for the full control effect; nearly all actives have a fitted effect of over 55% in size
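Chicken DT40 Tdp1-/- cells stably complemented with human TDP1 were seeded at 400 cells/well in medium containing 20 nM camptothecin, exposed to pin-transferred compounds, and grown at 37 °C for at least 48 hr. Viability was read as ATP luminescence.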
TGFb inhibitor – inhibitors of TGF-b signaling | HepG2 CAGA-GFP TGF-b/SMAD3 reporter, GFP fluorescence, 18 h; TGF-beta stimulated, 500 pg/mL final | Potency, µM (top dose mostly 46.1 µM), inactives show top-dose activity, negative = inhibition, hits mostly inhibitors | actives 1.2% (n = 410,000); note: % is set by controls: 0 for no effect and ±100 for the full control effect; nearly all actives have a fitted effect of over 65% in size
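GFP signal (ex488/em500-530) from TGF-beta-stimulated HEPG2 CAGA-GFP cells, 500 pg/mL final, 18 h at 37 degrees C in DMEM plus 1% FBS, normalized to unstimulated and DMSO-stimulated controls.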
Starred values were filed as active, the others as inactive; ! = a repeat was not active. Calls come from the whole dose curve; as a rule, active = well fitted curve in the direction sought with a large enough effect; inconclusive = small, poorly fitted or top-dose-only effect, or another doubt; inactive = no such curve, though single readings can be large; an effect the other way counts as inactive or inconclusive. Potency is the fitted concentration of half-maximal effect.

O=C(c1cnc2ccc3ccccc3c2c1)c1cc(F)ccc1O was read as DT40 TDP1 no CPT inconclusive, S2 tox inactive, ATXN2 expr inh 9%, HepG2 tox -31%, DT40 TDP1 CPT 7.3µM* and TGFb inhibitor inconclusive.
`CCCn1c2ccccc2c2cnn(CC(=O)Nc3ccccc3OC)c(=O)c21` gave DT40 TDP1 no CPT 15µM*, HepG2 tox -25%, DT40 TDP1 CPT 23µM* and TGFb inhibitor inconclusive.
`CC[N+](C)(C)CC/C=C1/c2ccccc2Sc2ccc(Cl)cc21` gave DT40 TDP1 no CPT -6%, S2 tox inactive, ATXN2 expr inh -22%, HepG2 tox 15%, DT40 TDP1 CPT 7% and TGFb inhibitor 8%.
O=C(Nc1cccc2ccccc12)C12CC3CC(C1)CC(n1cnc([N+](=O)[O-])n1)(C3)C2 was read as DT40 TDP1 no CPT 26µM*, S2 tox inactive, ATXN2 expr inh -20%, HepG2 tox -2%, DT40 TDP1 CPT 23µM* and TGFb inhibitor 4%.
Screening CC(=O)N1CCc2c(sc3c2c(=O)n(Cc2ccccc2)c(=O)n3Cc2ccccc2Cl)C1 returned DT40 TDP1 no CPT 23µM*, S2 tox inactive, ATXN2 expr inh 7%, HepG2 tox -18%, DT40 TDP1 CPT inconclusive and TGFb inhibitor -18%.
For CCCCN1CCC(CCC(=O)c2cc(Cl)c(N)cc2OC)CC1 the results were DT40 TDP1 no CPT 27µM*! and DT40 TDP1 CPT inconclusive.
For COc1ccc(CCNC(=O)CN(c2ccccc2OC)S(=O)(=O)c2ccc(C)cc2)cc1 the results were DT40 TDP1 no CPT 23µM*, S2 tox inconclusive, ATXN2 expr inh inconclusive, HepG2 tox -11%, DT40 TDP1 CPT 21µM* and TGFb inhibitor inconclusive.
`O=C(Nc1nccs1)c1ccc(Cl)s1` gave DT40 TDP1 no CPT -7%, S2 tox inactive, ATXN2 expr inh 12%, HepG2 tox -13%, DT40 TDP1 CPT -2% and TGFb inhibitor -18%.
COc1ccc(Cc2c(O)nc(SC)n(C(C)=O)c2=O)cc1 was read as DT40 TDP1 no CPT -29%, S2 tox inactive, ATXN2 expr inh -3%, HepG2 tox -84%, DT40 TDP1 CPT -18% and TGFb inhibitor inconclusive.
`CC(OC(=O)c1ccccn1)C(=O)Nc1nc(-c2ccc(F)c(F)c2)cs1` (stereo unspecified) gave DT40 TDP1 no CPT 23µM*, S2 tox inactive, ATXN2 expr inh 22%, HepG2 tox 1%, DT40 TDP1 CPT 26µM* and TGFb inhibitor 0%.
For Cc1cnc2c(c1SCC(=O)N(C)c1ccccc1)c(=O)n(C)c(=O)n2C the results were DT40 TDP1 no CPT -25%, S2 tox inactive, ATXN2 expr inh 10%, HepG2 tox 10%, DT40 TDP1 CPT -26% and TGFb inhibitor 9%.
`COc1ccc(CNC(=O)C(=O)NCC2CCCO2)cc1` (stereo unspecified) gave DT40 TDP1 no CPT 21µM*, S2 tox inactive, ATXN2 expr inh 7%, HepG2 tox -21%, DT40 TDP1 CPT 16µM* and TGFb inhibitor 0%.
Screening CC(=O)OC1CCC2(C)C(CCC3C2CC(=O)C2(C)C3CC(C3CCCC3=O)C2C(C)=O)C1 (stereo unspecified) returned DT40 TDP1 no CPT inconclusive, S2 tox inactive, ATXN2 expr inh -31%, HepG2 tox -2%, DT40 TDP1 CPT -12% and TGFb inhibitor 15%.
